Results: the supplement of paper PMC10849652
About 7,900 targets were measured; listed, in parts, are those with a hit and a random draw of the rest. About 0.6% of all pairs of compound and target were hits. A number with no mark means an inactive call.

How the values were obtained:
Assay in all cases: log2 fold change, soluble protein after heating vs DMSO (PISA); higher = thermal stabilisation; K562 cells, 10 uM, 30 min; active = over 0.2 and 3.5 SD of the protein, either way, in both replicates (recomputed)
ZEB2 = ZEB2 (UniProt O60315)
How it was run: (§1)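 K562 cells at 2×10^6 cells/mL were exposed to 10 μM compound for 30 min, then aliquots were heated for 3 min across 48°C-58°C, pooled, and extracted in PBS containing 0.5% NP-40 at 4°C. The supernatant after 21,000xg for 90 min was taken as soluble protein and measured by TMTpro 16plex LC-MS/MS with channel sums equalised. Thermal stability is reported relative to control samples, with values from duplicates. Fold changes are given on a log2 scale.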

ZER1 = ZER1 (UniProt Q7Z7L7)
How it was run: as §1

ZFAND5 = ZFAND5 (UniProt O76080)
How it was run: as §1

ZFAND6 = ZFAND6 (UniProt Q6FIF0)
How it was run: as §1

ZFP91 = ZFP91 (UniProt Q96JP5)
How it was run: as §1

ZFPL1 = ZFPL1 (UniProt O95159)
How it was run: as §1

ZMAT2 = ZMAT2 (UniProt Q96NC0)
How it was run: as §1

ZMYM1 = ZMYM1 (UniProt Q5SVZ6)
How it was run: as §1

ZMYM3 = ZMYM3 (UniProt Q14202)
How it was run: as §1

ZNF143 = ZNF143 (UniProt P52747)
How it was run: as §1

Chain of ZMYM1 (Q5SVZ6 whole entry, looked up): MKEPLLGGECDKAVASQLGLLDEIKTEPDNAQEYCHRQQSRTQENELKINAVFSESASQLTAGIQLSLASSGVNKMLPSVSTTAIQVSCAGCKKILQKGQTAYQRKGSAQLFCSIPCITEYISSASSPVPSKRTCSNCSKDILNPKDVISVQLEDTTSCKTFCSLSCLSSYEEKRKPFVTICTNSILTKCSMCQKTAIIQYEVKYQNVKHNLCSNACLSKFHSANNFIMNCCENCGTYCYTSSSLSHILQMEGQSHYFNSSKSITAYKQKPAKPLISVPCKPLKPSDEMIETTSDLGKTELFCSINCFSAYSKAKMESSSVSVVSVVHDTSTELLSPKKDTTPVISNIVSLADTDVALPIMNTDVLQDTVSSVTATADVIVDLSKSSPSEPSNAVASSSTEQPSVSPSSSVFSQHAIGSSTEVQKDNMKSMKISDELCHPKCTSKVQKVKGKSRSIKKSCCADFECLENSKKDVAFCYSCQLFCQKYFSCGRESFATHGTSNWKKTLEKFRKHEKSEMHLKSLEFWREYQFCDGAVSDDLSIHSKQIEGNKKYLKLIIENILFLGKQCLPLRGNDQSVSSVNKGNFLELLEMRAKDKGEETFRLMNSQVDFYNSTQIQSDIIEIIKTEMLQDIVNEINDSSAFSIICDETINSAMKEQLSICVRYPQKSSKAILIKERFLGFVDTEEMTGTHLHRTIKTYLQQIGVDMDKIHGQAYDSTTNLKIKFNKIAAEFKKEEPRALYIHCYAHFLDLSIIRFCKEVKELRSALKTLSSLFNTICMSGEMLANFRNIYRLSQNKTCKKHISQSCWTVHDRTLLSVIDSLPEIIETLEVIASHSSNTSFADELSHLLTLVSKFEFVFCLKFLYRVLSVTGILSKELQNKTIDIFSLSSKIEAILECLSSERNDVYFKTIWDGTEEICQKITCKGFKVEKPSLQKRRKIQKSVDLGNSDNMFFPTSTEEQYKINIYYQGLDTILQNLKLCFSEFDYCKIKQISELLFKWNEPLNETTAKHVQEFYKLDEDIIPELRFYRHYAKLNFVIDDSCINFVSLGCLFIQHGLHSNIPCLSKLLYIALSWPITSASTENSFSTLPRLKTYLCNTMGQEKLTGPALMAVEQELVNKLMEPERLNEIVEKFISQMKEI
Chain of ZFP91 (Q96JP5 whole entry, looked up): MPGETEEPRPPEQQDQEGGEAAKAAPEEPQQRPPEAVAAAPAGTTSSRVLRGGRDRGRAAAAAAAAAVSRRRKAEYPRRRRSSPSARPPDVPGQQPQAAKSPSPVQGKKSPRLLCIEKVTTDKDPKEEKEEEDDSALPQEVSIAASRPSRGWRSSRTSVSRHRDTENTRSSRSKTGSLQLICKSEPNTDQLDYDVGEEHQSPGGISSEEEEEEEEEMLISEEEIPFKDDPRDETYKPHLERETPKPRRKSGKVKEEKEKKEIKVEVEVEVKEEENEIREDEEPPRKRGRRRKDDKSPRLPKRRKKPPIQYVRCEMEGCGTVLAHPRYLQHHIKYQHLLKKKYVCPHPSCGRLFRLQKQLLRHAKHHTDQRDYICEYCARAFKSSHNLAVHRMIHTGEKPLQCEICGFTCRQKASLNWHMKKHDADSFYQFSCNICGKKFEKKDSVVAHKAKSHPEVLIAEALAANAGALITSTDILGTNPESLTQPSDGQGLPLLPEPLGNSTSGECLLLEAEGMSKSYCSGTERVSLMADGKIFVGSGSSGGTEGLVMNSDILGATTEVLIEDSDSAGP
Chain of ZMYM3 (Q14202 whole entry, looked up): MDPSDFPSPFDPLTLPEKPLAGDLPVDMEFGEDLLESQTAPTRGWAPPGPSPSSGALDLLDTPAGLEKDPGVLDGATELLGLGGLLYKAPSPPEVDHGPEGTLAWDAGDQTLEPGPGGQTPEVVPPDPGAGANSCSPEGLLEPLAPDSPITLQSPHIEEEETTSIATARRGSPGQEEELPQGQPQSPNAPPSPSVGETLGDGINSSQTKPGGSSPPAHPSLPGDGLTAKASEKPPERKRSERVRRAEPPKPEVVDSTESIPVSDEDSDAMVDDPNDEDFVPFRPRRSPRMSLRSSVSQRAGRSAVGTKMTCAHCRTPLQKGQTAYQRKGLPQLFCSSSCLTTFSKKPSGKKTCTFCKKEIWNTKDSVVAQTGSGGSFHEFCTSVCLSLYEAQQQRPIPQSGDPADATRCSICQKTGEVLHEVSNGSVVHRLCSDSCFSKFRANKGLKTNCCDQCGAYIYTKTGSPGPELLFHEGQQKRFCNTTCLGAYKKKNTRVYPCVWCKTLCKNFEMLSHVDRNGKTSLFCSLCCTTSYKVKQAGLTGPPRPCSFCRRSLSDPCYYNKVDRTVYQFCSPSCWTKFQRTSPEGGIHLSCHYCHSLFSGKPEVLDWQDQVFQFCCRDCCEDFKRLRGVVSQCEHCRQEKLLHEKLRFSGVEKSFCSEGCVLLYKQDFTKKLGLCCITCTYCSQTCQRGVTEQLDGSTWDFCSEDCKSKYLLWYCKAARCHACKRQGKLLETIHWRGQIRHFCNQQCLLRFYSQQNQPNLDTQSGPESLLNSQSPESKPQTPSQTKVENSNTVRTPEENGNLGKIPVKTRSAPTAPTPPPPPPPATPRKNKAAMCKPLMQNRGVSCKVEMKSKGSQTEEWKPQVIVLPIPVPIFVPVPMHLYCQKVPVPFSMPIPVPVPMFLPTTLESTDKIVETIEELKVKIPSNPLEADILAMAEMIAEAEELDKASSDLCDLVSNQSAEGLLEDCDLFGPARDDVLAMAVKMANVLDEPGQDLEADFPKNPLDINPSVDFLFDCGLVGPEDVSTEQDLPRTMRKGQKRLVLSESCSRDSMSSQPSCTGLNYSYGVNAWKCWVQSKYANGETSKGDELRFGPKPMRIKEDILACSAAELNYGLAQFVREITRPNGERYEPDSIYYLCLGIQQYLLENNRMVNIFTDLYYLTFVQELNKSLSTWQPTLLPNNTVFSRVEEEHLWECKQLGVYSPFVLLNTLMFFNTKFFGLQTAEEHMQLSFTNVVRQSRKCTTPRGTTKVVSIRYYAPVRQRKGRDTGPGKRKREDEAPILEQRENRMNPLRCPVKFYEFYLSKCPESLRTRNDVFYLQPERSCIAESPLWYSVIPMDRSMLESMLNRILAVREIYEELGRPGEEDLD
Chain of ZNF143 (P52747 whole entry, looked up): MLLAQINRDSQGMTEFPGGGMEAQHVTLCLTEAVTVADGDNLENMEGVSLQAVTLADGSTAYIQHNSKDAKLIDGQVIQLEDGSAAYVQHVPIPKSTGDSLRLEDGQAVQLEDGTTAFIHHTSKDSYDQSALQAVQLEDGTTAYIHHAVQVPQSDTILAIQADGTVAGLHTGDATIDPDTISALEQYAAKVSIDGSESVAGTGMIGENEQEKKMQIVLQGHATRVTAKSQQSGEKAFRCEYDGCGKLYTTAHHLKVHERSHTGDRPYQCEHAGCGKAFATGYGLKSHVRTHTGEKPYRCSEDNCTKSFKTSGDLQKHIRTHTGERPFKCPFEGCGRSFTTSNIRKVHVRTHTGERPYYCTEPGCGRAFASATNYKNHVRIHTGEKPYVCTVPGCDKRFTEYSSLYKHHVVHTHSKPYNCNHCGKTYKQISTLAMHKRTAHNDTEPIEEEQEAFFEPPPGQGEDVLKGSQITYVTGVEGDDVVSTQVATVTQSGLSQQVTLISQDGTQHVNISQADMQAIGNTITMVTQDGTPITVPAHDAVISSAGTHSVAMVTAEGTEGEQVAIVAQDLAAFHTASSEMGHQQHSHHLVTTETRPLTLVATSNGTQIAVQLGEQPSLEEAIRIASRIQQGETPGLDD
Chain of ZFAND5 (O76080 whole entry, looked up): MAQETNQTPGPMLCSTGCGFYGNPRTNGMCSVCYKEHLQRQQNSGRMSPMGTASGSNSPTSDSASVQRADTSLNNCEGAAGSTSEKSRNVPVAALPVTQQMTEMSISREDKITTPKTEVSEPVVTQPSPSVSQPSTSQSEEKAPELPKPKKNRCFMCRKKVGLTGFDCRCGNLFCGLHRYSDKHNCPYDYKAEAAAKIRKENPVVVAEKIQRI
Chain of ZFAND6 (Q6FIF0 whole entry, looked up): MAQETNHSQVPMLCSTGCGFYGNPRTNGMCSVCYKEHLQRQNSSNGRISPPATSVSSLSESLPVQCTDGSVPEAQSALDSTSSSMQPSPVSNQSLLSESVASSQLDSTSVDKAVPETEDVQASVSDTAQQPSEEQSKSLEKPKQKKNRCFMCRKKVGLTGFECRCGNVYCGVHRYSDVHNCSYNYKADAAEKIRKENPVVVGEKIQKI
Chain of ZER1 (Q7Z7L7 whole entry, looked up): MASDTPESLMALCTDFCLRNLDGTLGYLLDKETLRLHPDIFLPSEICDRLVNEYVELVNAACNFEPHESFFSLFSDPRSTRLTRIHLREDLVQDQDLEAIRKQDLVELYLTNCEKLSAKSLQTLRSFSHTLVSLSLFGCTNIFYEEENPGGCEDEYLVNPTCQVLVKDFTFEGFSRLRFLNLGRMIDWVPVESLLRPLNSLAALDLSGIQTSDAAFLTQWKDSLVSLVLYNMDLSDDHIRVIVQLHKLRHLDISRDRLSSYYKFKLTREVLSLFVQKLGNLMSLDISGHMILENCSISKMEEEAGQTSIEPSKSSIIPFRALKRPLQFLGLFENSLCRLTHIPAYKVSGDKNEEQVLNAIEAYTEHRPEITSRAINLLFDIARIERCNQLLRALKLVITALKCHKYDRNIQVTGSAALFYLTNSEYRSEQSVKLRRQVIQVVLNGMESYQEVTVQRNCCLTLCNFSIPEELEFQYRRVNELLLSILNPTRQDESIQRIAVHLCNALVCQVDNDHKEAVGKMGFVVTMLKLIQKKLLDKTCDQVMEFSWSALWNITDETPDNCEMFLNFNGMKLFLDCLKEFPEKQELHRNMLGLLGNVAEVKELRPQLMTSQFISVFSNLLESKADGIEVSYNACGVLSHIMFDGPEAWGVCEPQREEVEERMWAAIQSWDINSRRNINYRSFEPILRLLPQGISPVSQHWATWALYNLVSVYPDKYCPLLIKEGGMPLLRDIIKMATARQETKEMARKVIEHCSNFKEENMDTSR

| Compound | log2 fold change (ZEB2) | log2 fold change (ZER1) | log2 fold change (ZFAND5) | log2 fold change (ZFAND6) | log2 fold change (ZFP91) | log2 fold change (ZFPL1) | log2 fold change (ZMAT2) | log2 fold change (ZMYM1) | log2 fold change (ZMYM3) | log2 fold change (ZNF143) |
| --- | --- | --- | --- | --- | --- | --- | --- | --- | --- | --- |
| CS(=O)(=O)c1ccc(-c2cnc(N)c(C(=O)Nc3ccccc3)n2)cc1 | 0.025 | 0.034 | -0.035 | -0.036 | -0.072 | -0.045 | -0.127 | 0.026 | 0.023 | -0.014 |
| COc1cc(Nc2ncc3c(n2)-c2ccc(Cl)cc2C(c2c(F)cccc2OC)=NC3)ccc1C(=O)O [alisertib] | 0.103 | -0.006 | -0.057 | -0.079 | -0.013 | 0.014 | -0.045 | -0.021 | 0.057 | -0.05 |
| COc1ccc(Cn2ccc3ccc(C(=O)NO)cc32)cc1 | -0.078 | -0.236 | -0.032 | 0.066 | -0.076 | 0.074 | 0.378 (active) | -0.056 | 0 | -0.035 |
| C=CC(=O)N1CCC[C@@H](n2nc(-c3ccc(Oc4ccccc4)cc3)c3c(N)ncnc32)C1 [ibrutinib] | 0.029 | 0.001 | 0.03 | 0.006 | 0 | 0.087 | 0.025 | 0.066 | 0.03 | 0.01 |
| CC(C)N(C[C@H]1O[C@@H](n2cnc3c(N)ncnc32)[C@H](O)[C@@H]1O)[C@H]1C[C@@H](CCc2nc3cc(C(C)(C)C)ccc3[nH]2)C1 [pinometostat] | 0.06 | 0.098 | -0.047 | -0.048 | 0.136 | -0.11 | -0.037 | 0.001 | -0.011 | 0.014 |
| CNC(=O)c1ccccc1Nc1nc(Nc2ccc(N3CCOCC3)cc2OC)ncc1Cl | -0.07 | -0.164 | -0.141 | -0.015 | -0.016 | 0.061 | -0.018 | -0.082 | 0 | -0.084 |
| CCN(CC)Cc1ccc2cc(COC(=O)Nc3ccc(C(=O)NO)cc3)ccc2c1 [givinostat] | 0.193 | 0.117 | -0.016 | 0.017 | 0.009 | -0.09 | -0.008 | 0.12 | 0.002 | -0.022 |
| COc1cccc2cc(-c3nc([C@H]4CC[C@H](C(=O)O)CC4)n4ncnc(N)c34)[nH]c12 | 0.051 | 0.067 | 0.129 | 0.046 | -0.042 | -0.039 | 0.071 | -0.128 | 0.001 | 0.05 |
| COc1cc2ncnc(Nc3ccc(F)c(Cl)c3)c2cc1OCCCN1CCOCC1 [gefitinib] | -0.086 | -0.031 | -0.006 | -0.005 | 0.02 | 0.065 | -0.021 | 0.014 | 0.034 | -0.098 |
| O=C1NC(=O)C(c2cnc3ccccn23)=C1c1cn2c3c(cc(F)cc13)CN(C(=O)N1CCCCC1)CC2 | 0.116 | -0.198 | -0.157 | -0.013 | 0.073 | -0.003 | 0.012 | 0.045 | 0.003 | -0.042 |
| Cc1ccc(Sc2cncc3sc(C(N)=O)cc23)cc1 | -0.012 | -0.085 | -0.047 | -0.01 | -0.025 | 0.008 | 0.113 | 0.061 | -0.07 | -0.042 |
| Cc1cccc(-c2[nH]c(C(C)(C)C)nc2-c2ccc3nccnc3c2)n1 | 0.031 | -0.248 | 0.007 | -0.088 | -0.069 | 0.032 | 0.088 | 0.042 | -0.038 | 0.021 |
| Cc1ccc(C(=O)N(CCCN)[C@@H](c2nc3cc(Cl)ccc3c(=O)n2Cc2ccccc2)C(C)C)cc1 [ispinesib] | 0.05 | 0.153 | -0.07 | -0.082 | -0.227 | 0.236 | 0.042 | -0.122 | -0.013 | -0.038 |
| CC(C)C[C@@H](C=O)NC(=O)[C@H](CC(C)C)NC(=O)[C@H](CC(C)C)NC(=O)OCc1ccccc1 | 0.131 | 0.039 | 0.007 | 0.119 | 0 | 0.038 | 0.049 | 0.006 | 0.09 | -0.119 |
| CCn1c(C(=O)N(C2CC2)C2CC2)cc2c3c(ncn3C)c(Nc3cc(C)n(C)n3)nc21 | -0.041 | 0.045 | 0.063 | 0.046 | -0.028 | 0.042 | 0.022 | -0.079 | -0.029 | 0.075 |
| CCCS(=O)(=O)Nc1ccc(F)c(C(=O)c2c[nH]c3ncc(-c4ccc(Cl)cc4)cc23)c1F [vemurafenib] | 0.256 | -0.033 | -0.106 | -0.024 | -0.071 | 0.021 | -0.021 | -0.095 | -0.109 | 0.029 |
| COc1cc2nc(-c3cc(F)ccc3O)nc(N[C@@H]3CNC[C@H]3C(C)(C)O)c2cc1OC | -0.018 | 0.048 | 0 | 0.017 | -0.095 | 0.099 | -0.028 | 0.004 | -0.045 | -0.19 |
| Cc1ccc2c(=O)c3ccccc3n(CCCN)c2c1C | -0.476 (active) | -0.017 | -0.095 | 0 | -0.432 (active) | 0.079 | -0.04 | 0.024 | -0.058 | -0.043 |
| C#Cc1cccc(Nc2ncnc3cc(OCCOC)c(OCCOC)cc23)c1 [erlotinib] | 0.101 | 0.086 | -0.028 | 0.024 | -0.004 | -0.022 | -0.017 | 0.14 | 0.042 | 0.021 |
| Cn1cc(-c2ccc3nnc(C(F)(F)c4ccc5ncccc5c4)n3n2)cn1 | -0.135 | -0.024 | -0.036 | -0.009 | -0.073 | -0.03 | -0.051 | 0.05 | -0.246 (active) | 0.041 |
| Cc1ccc(NC(=O)c2cccc(C(C)(C)C#N)c2)cc1Nc1ccc2ncn(C)c(=O)c2c1 | -0.027 | -0.041 | -0.064 | 0.069 | 0.017 | 0.061 | 0.209 | -0.071 | -0.092 | -0.023 |
| Cn1cncc1[C@@](N)(c1ccc(Cl)cc1)c1ccc2c(c1)c(-c1cccc(Cl)c1)cc(=O)n2C [tipifarnib] | 0.045 | 0.111 | 0.031 | -0.09 | 0.149 | 0.008 | -0.058 | 0.01 | 0.027 | 0.037 |
| Cc1cc(SCc2sc(-c3ccc(C(F)(F)F)cc3)nc2C)ccc1OCC(=O)O | 0.089 | 0.055 | -0.079 | -0.038 | 0.042 | 0.025 | -0.048 | 0.032 | -0.011 | 0.028 |
| FC(F)(F)c1ccc(/C=C/c2nc(COc3ccc(CCCCn4ccnn4)cc3)co2)cc1 [mubritinib] | -0.114 | 0.044 | 0.099 | 0.017 | -0.076 | -0.007 | 0.049 | -0.081 | -0.072 | 0.094 |
| CNc1nc(-c2ccc3c(N)n[nH]c3c2)cc(N2C[C@@H](C(=O)NC3CCCCC3)CC[C@H]2C)n1 | -0.09 | -0.245 | -0.072 | -0.017 | -0.007 | -0.031 | -0.058 | -0.021 | -0.004 | -0.118 |
